The values below come from PubChem BioAssay (EPA / NIEHS).

Results filed as inconclusive are left out. Calls of active or inactive are those of the source. The calls were made as follows: active = hit-call score of the fitted dose curve at least 0.9, where 1 is the maximum; inconclusive = response in the unintended direction; inactive = score below 0.9.

The nature of this experiment: ACEA_AR_antagonist_AUC_viability: ACEA Biosciences xCELLigence Real-Time Cell Analysis on Androgen Receptor Antagonism for Viability (AID 2283776).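 Also: hits lower the growth signal relative to DMSO meaning cytotoxicity.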 As to the method: ACEA_AR_antagonist is a cell-based, single-readout assay that uses 22Rv1, a human prostate cancer cell line, with measurements taken at 80 hours after chemical dosing in a 384-well plate, although TO5 and TO6 (mc0.srcf) used a 96-well plate. Differences in plate size can be ignored given data normalization.ACEA_AR_80hr is one of two assay component(s) measured or calculated from the […] assay. It is designed to make measurements of real-time cell-growth kinetics, a form of growth reporter, as detected with electrical impedance signals by Real-Time Cell Electrode Sensor (RT-CES) technology.Data from the assay component ACEA_AR_antagonist_AUC_viability was analyzed in the positive analysis fitting direction relative to DMSO as the negative control and baseline of activity. Using a type of growth reporter, loss-of-signal activity can be used to understand changes in the viability. Furthermore, this assay endpoint can be referred to as a secondary readout, because this assay has produced multiple assay endpoints where this one serves a viability function. To generalize the intended target to other relatable targets, this assay endpoint is annotated to the cell cycle intended target family, where the subfamily is cytotoxicity.
The xCELLigence system Multi-E-Plate stations were used to measure the time-dependent response to chemicals. Each compound was tested in an eight-point, 1:4 serial dilution series starting at a maximum final concentration of 100 uM. A maximum starting concentration of 0.5% DMSO was present in the 100 uM chemical samples and was diluted along with the test article dilution series. The screen was performed in biological duplicate using two separate, 96-well, E-Plates 96 for each dilution series (n = 2). Positive controls (MG132 and testosterone) and a negative control (assay media) were tested in quadruplicate on each testing plate. Then, 0.5% and 0.125% DMSO were tested in duplicates in each plate to serve as solvent controls for the 2 highest concentrations of testing compounds: 100 uM and 25 uM. Reference compounds were tested with 8 concentrations with 1:5 serial dilutions. All screening was carried out by ACEA Biosciences, Inc. (San Diego, CA). 22Rv1 cells purchased from ATCC were maintained in media supplemented with 10% fetal bovine serum (FBS). Before screening, 22Rv1 cells were preconditioned in assay medium. Cells were then detached and seeded in E-Plates 96 in assay medium. After overnight monitoring of growth once every hour, compounds were added to […] cells and remained in the medium until the end of the experiment. Cellular responses were then recorded once every 5 min for the first 5 h, and once every hour for an additional 100 h.
Turning to `CC(C)(C)C(=O)C(Oc1ccc(Cl)cc1)n1cncn1` (stereo not given), the compound was called inactive.

`Cc1cc(C)nc(Nc2ccccc2)n1`: the call was inactive. On the same count and under the same terms, in the case of `CCSC(=O)N1CCCCCC1` it was “inactive”; in that of `O=c1n(Cl)c(=O)n(Cl)c(=O)n1Cl`, “inactive”. What is called AC50 is the concentration giving half of the maximal activity seen. On to `C=C(C)CN(CC)c1c([N+](=O)[O-])cc(C(F)(F)F)cc1[N+](=O)[O-]`, for which the AC50 was 50 µM (active).

As to `CCNC(=O)NC(=O)C(C#N)=NOC`, the call was inactive. Still for that read-out and setting: in the case of `CCC(C)n1c(=O)[nH]c(C)c(Br)c1=O` (stereo not given) it was “inactive”; in that of `Nc1c(Cl)c(F)nc(OCC(=O)O)c1Cl`, “inactive”. `CSC(=O)c1c(C(F)F)nc(C(F)(F)F)c(C(=O)SC)c1CC(C)C`: the AC50 was 37.4 µM (active).

On to `COC(=O)NC(=S)Nc1ccccc1NC(=S)NC(=O)OC`, for which the AC50 is 21.6 µM (active). Take `O=C1C2CC=CCC2C(=O)N1SC(Cl)(Cl)Cl` (stereo not given): the half-maximal activity concentration (AC50) is 17.2 µM (active). As to `CCOP(=S)(OCC)Oc1nc(Cl)n(C(C)C)n1`, the result was inactive.

Consider `CC(C)N1C(=O)N(c2ccccc2)CSC1=NC(C)(C)C`, for which the AC50 is 50 µM (active). Turning to `CNC(=O)Oc1cccc2ccccc12`, the AC50 was 24.8 µM (active). Regarding `Cc1ccc(N=CN(C)C=Nc2ccc(C)cc2C)c(C)c1`, the AC50 was 17.6 µM (active). Same read-out and setting: in the case of `OC(c1ccc(Cl)cc1)(c1ccc(Cl)cc1)C(Cl)(Cl)Cl` it was 13 µM (active). With `N#Cc1c(Cl)cccc1Cl`, the compound was classed as inactive.

Consider `Clc1nc(Cl)nc(Nc2ccccc2Cl)n1`, for which the call was inactive. Same read-out and setting: with `CCOc1nc(C(Cl)(Cl)Cl)ns1` the entry was “inactive”.

For `O=C(Nc1ccccc1-c1ccc(Cl)cc1)c1cccnc1Cl`, the AC50 is 50 µM (active). In the case of `CC(C)Nc1nc(Cl)nc(NC(C)C)n1`, the call was inactive. As for `CCOP(=O)(OCC)Oc1nc(Cl)c(Cl)cc1Cl`, the AC50 is 72.7 µM (active). On to `COC(=O)c1c(C(F)F)nc(C(F)(F)F)c(C2=NCCS2)c1CC(C)C`, for which the compound was called inactive. As for `CCOC(=O)C(C)OC(=O)c1cc(Oc2ccc(C(F)(F)F)cc2Cl)ccc1[N+](=O)[O-]` (stereo not given), the AC50 was 50 µM (active). As to `CCN(CC)C(=O)C(C)Oc1cccc2ccccc12` (stereo not given), the compound was classed as inactive. In the case of `CCCCOCN(C(=O)CCl)c1c(CC)cccc1CC`, the AC50 is 70.9 µM (active).

As for `Nc1cnn(-c2ccccc2)c(=O)c1Cl`, the call was inactive. In the case of `CC(C)=CC1C(C(=O)OCc2coc(Cc3ccccc3)c2)C1(C)C` (stereo not given), the AC50 is 40.4 µM (active).

For the compound `O=C(O)c1c(Cl)ccc2cc(Cl)cnc12`, the compound was classed as inactive. On the same count and under the same terms, with `COc1cc(Cl)c(OC)cc1Cl` the entry was “inactive”. Consider `CC1(C)C(C(=O)OC(C#N)c2cccc(Oc3ccccc3)c2)C1(C)C` (stereo not given), for which the AC50 was 50 µM (active). Take `CC(C)Oc1cccc(NC(=O)c2ccccc2C(F)(F)F)c1`: the outcome was inactive. On to `COP(=O)(OC)O/C(C)=C/C(=O)N(C)C`, for which the call was inactive. `C=CCOC(=O)C(C)(C)OC(=O)c1cc(-n2c(=O)cc(C(F)(F)F)n(C)c2=O)ccc1Cl`: the concentration at half-maximal activity (AC50) was 50.5 µM (active). `COc1ccc(-c2ccccc2)cc1NNC(=O)OC(C)C`: the call was inactive. Consider `O=P(O)(O)CCCl`, for which the call was inactive. `CCOc1cc(C(C)(C)C)ccc1C1COC(c2c(F)cccc2F)=N1` (stereo not given): the AC50 was 19.1 µM (active). For the compound `Cc1cnc(C2=NC(C)(C(C)C)C(=O)N2)c(C(=O)O)c1` (stereo not given), the result was inactive. With `COCC(C)N(C(=O)CCl)c1c(C)csc1C` (stereo not given), the AC50 was 33 µM (active). Regarding `CS(=O)(=O)c1cc(C(F)(F)F)ccc1C(=O)c1cnoc1C1CC1`, the outcome was inactive.
